Shown are actives, neighbours in structure and some others; about 3.9% of the full set was active somewhere.
GDH-TPI counter: GDH-TPI coupled enzyme inhibition counter-screen; hit rate 1.2% among 360,000; GDH-TPI coupled enzyme counterscreen, NADH absorbance; AID 588335; inhibition, % at 4.8 µM; in the data active means inhibition above about 30%;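 further: 0% = DMSO wells and 100% = wells lacking the enzyme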
SARS 3CLpro inh: SARS-CoV 3CLpro protease inhibition; recombinant SARS-CoV 3CLpro, quenched FRET peptide cleavage; AID 1706; hit rate 0.14% among 290,000; inhibition, % at 6 µM; in the data active means inhibition above about 12%
PrPC TRFRET: cell surface PrPC inhibition, primary TR-FRET screen | P04156 | TR-FRET read-out | inhibition, % at 13.8 µM | AID 720596 | hit rate 0.43% among 370,000; in the data active means inhibition above about 24%; further: 0% = median of the test wells and 100% = reference compound wells
Mtb FBA inh: Mtb fructose-bisphosphate aldolase inhibition | P9WQA3 | purified M. tuberculosis FBA, fluorescence read-out | inhibition, % at 1 µM | hit rate 2.3% among 360,000; in the data active means inhibition above about 27%;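 further: 0% = vehicle and 100% = reference inhibitor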
Target sequence (P9WQA3 whole entry, looked up): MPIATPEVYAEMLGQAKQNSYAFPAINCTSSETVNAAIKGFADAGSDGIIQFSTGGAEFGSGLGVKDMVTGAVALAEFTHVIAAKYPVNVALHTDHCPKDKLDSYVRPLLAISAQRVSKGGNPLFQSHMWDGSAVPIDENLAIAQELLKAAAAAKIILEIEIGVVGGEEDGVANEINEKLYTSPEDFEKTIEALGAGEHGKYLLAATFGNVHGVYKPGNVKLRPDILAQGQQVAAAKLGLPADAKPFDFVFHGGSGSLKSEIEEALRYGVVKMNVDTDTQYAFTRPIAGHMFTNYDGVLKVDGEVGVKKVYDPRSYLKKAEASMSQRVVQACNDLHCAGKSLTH
BH1578 lux ind: quorum light induction in luxS cqsA deficient V. cholerae | V. cholerae BH1578 lux reporter, luminescence, 6 h | AID 588436 | hit rate 0.16% among 350,000 | activation, % at 18.7 µM; in the data active means activation mostly above about 9.7%, no sharp cut-off
Starred values were filed as active, the others as inactive; i = inactive; / = no result shown; + = active, no number.

SMILES	GDH-TPI counter	SARS 3CLpro inh	PrPC TRFRET	Mtb FBA inh	BH1578 lux ind
COc1ccc(NC(=O)/C(=C/c2cccs2)NC(=O)c2ccco2)cc1	45*	-4	-4	3	i
CN(C)c1ccc2c(=O)cc[nH]c2c1	/	/	10	+	/
Cc1nn(-c2ccccc2)c(C)c1NC(=O)COC(=O)c1ccccc1	6	/	-1	-4	-1
CCCCNc1c(-c2cccc(SC3CCCCC3)c2)nc2ccc(Cl)cn12	7	/	7	2	-1
Brc1ccc2nc(-c3ccco3)c(Cc3ccsc3)n2c1	/	/	34*	-2	/
Cc1c(CC(=O)N2C[C@H]3C[C@@H](C2)c2cccc(=O)n2C3)c(=O)oc2cc(O)c(Cl)cc12	31*	0	-5	/	-1
CCC1(CC)Cc2ccccc2-c2nc(NN)[nH]c(=O)c21	-4	3	0	16	0
COCCNC(=O)c1cc2c(c(-c3cccc(C#Cc4ccc(OC)c(OC)c4)c3)n1)[C@@H](CCO)N(S(=O)C(C)(C)C)C2 (stereo partly specified)	/	/	0	-1	/
CCOc1cc(/C=N\NC(=O)c2c(C)nc3ccccn23)ccc1O	48*	1	-9	-1	i
CCC(=O)/C=C1/Sc2ccccc2N1CC	39*	2	-4	0	i
OCCNc1nc(Nc2cccc(O)c2)nc2ccccc12	12	0	7	1	i
CC(=O)c1cccc(NC(=O)NNC(=O)c2ccc(-c3ccccc3)cc2)c1	1	1	3	2	0
COC1=C[C@H](C(=O)NCc2ccc(OC)cc2)C(C)C(c2ccccc2)CC1=O (stereo partly specified)	/	/	-5	/	/
Cc1c(OC(C)C(=O)NCCCn2ccnc2)ccc2c3c(c(=O)oc12)CCC3 (stereo unspecified)	2	-4	-2	24	1
O=C(CCN1C(=O)S/C(=C\c2ccccc2)C1=O)NC1CCS(=O)(=O)C1 (stereo unspecified)	36*	-2	1	-3	i
CC(=O)Nc1ccc(C=NNc2ccc([N+](=O)[O-])cc2S(=O)(=O)Nc2ccccc2C(=O)O)cc1	10	/	-2	0	i
COc1cc(C(=O)Nc2cc(-c3cn4cccnc4n3)ccc2C)cc(OC)c1OC	12	-1	-1	+	i
Cc1ccc(NC(=O)COC(=O)C(NS(=O)(=O)c2ccc(Cl)cc2)C(C)O)cc1C (stereo unspecified)	-6	2	0	-4	i
CC(=O)Nc1cccc(-c2cc3c(c4c2ccn4C)C2CCC3O2)c1 (stereo unspecified)	/	/	-14	161*	/
Nc1nc(NC(=O)/C=C\C(=O)O)nn1-c1ccccc1	2	2	4	2	0
CC(=O)C1=C(O)C(=O)N(c2ccc(S(=O)(=O)Nc3nccs3)cc2)C1c1ccc([N+](=O)[O-])cc1 (stereo unspecified)	28	4	-13	-3	0
O=c1c2cc(N3CCOCC3)ccc2[nH]c(=S)n1CCCN1CCCCC1	31*	-3	-5	4	0
CCOP(=O)(OCC)c1nc(-c2cccc3ccccc23)oc1N1CCOCC1	15	-3	2	+	i
Cc1ccc(-c2nc(C#N)c(N3CCCCC3)o2)cc1	14	-3	-8	137*	0
CNc1ccc(/C=C(\CCC(=O)O)c2nc3ccccc3s2)cc1[N+](=O)[O-]	35*	3	-21	-8	0
SMILES	GDH-TPI counter	SARS 3CLpro inh	PrPC TRFRET	Mtb FBA inh	BH1578 lux ind
CCOC(=O)c1ccc(N2C(=O)CC(N3CCC(O)(c4ccc(Cl)cc4)CC3)C2=O)cc1 (stereo unspecified)	39*	-6	9	2	0
CNc1cncc(-c2ccc(O)cc2)n1	23	/	-7	131*	i
Cc1cc(OCc2cn(CC(=O)c3ccc(O)cc3)nn2)ccc1[N+](=O)[O-]	41*	/	13	0	i
COc1ccc(CCNC(=O)CSc2nc3sc(C(=O)O)c(C)c3c(=O)[nH]2)cc1OC	10	-2	-1	-1	8
CCC1CSC(Nc2ccc(C(=O)/C=C/c3cccc(C)c3)cc2)=N1 (stereo unspecified)	13	-3	8	1	0
CC1CCCCC1NC(=O)CN(C)S(=O)(=O)c1ccc2c(c1)CCC(=O)N2 (stereo unspecified)	8	-1	-1	0	0
CC(=O)N1CCN(c2cc(-c3ccccc3)nc3cc(-c4cccc(Cl)c4)nn23)CC1	7	/	-3	11	-1
CCCN(CCC)CCCNC(=O)c1cc2cc3ccc(OC)cc3nc2o1	32*	-8	-32	+	i
COc1cc(/C=N/NC(=O)c2cccc(NC(=O)c3ccccc3)c2)ccc1O	37*	0	-17	-5	0

Compound activity (PubChem BioAssay)
